Structures are written as SMILES. Activity calls are given as the source filed them. Entries that show only a call come without a potency. Calls come from the whole dose curve; as a rule, active = well fitted curve in the direction sought with a large enough effect in the repeat runs; inconclusive = weak or mixed curves; inactive = flat fitted curve, though single readings scatter.

For 38 compounds, Potency results are on record in PubChem BioAssay (Tox21).

The nature of this assay: qHTS assay to test for compound auto fluorescence at 535 nm (green) in HepG2 cells (AID 720675). Conditions: green autofluorescence 485/535 nm, 1 h; series mostly up to 46 µM.
For `CNC(=O)c1c(I)c(C(=O)NCC(=O)Nc2c(I)c(C(=O)O)c(I)c(C(=O)NCCO)c2I)c(I)c(N(C)C(C)=O)c1I`, the Potency result was “inactive”.

Regarding `CCCCCc1ccc(C)cc1O`, the Potency result is “inactive”.

On to `N#CC(c1ccc(Cl)cc1)c1c(Cl)cc(-n2ncc(=O)[nH]c2=O)cc1Cl` (stereo not drawn), for which the Potency result was “inactive”.

On to `CN[C@H]1CCc2cc(OC)c(OC)c(OC)c2-c2ccc(OC)c(=O)cc21`, for which the Potency result was “inactive”.

`COC(=O)C1=C(C#N)NC(C)=C(C(=O)OC(C)C)C1c1cccc([N+](=O)[O-])c1` (stereo not drawn): the Potency entry was “inactive”.

For `C[C@]12C=CC(=O)N[C@@H]1CC[C@@H]1[C@@H]2CC[C@]2(C)[C@@H](C(=O)Nc3cc(C(F)(F)F)ccc3C(F)(F)F)CC[C@@H]12`, the Potency entry is “inactive”.

For `CC(=O)Nc1ccc(OC(=O)c2ccccc2O)cc1`, the Potency result was “inactive”.

Regarding `NC(=O)Oc1ccc(Cc2ccccc2)cc1`, the Potency result was “inactive”.

For `CCCCCCCN(CC)CCCC(O)c1ccc(NS(C)(=O)=O)cc1` (stereo not drawn), the Potency entry is “inactive”.

For `[O]=[Bi][O]C(=O)[O][Bi]=[O]`, the Potency entry is “inactive”.

Take `C[C@]12CC[C@@H]3c4ccc(OC(=O)c5ccccc5)cc4CC[C@H]3[C@@H]1CC[C@@H]2O`: the Potency entry was “inactive”.

`CCC(=O)O[C@]1(C(=O)CCl)[C@@H](C)C[C@H]2[C@@H]3C[C@H](F)C4=CC(=O)C=C[C@]4(C)[C@@]3(F)[C@@H](O)C[C@@]21C`: the Potency entry was “inactive”.

`Clc1cc(Cl)c(OCC#CI)cc1Cl`: the Potency entry was “inactive”.

As for `CC1=C(C(=O)OCCN(Cc2ccccc2)c2ccccc2)C(c2cccc([N+](=O)[O-])c2)C(P2(=O)OCC(C)(C)CO2)=C(C)N1` (stereo not drawn), the Potency result is “inactive”.

`C=C[C@]1(C)C[C@@H](OC(=O)CSC(C)(C)CNC(=O)[C@H](N)C(C)C)[C@]2(C)[C@H](C)CC[C@]3(CCC(=O)[C@H]32)[C@@H](C)[C@@H]1O`: the Potency entry was “inactive”.

`C=C1C(=C/C=C2\CCC[C@]3(C)[C@@H]([C@H](C)CCCC(C)(C)O)CC[C@@H]23)C[C@@H](O)C[C@@H]1O`: the Potency entry is “inactive”.

For the compound `CO[C@H]1C=CO[C@@]2(C)Oc3c(C)c(O)c4c(O)c(c(/C=N/N5CCN(C6CCCC6)CC5)c(O)c4c3C2=O)NC(=O)/C(C)=C\C=C[C@H](C)[C@H](O)[C@@H](C)[C@@H](O)[C@@H](C)[C@H](OC(C)=O)[C@@H]1C`, the Potency result is “inactive”.

As for `O=C(CO)[C@@H](O)[C@H](O)[C@@H](O)C(=O)O`, the Potency entry was “inactive”.

On to `O=C(Nc1ccc(Br)cc1)c1cc(Br)c(Br)s1`, for which the Potency entry was “inactive”.

For `CCCOc1ccc2nc(NC(=O)OC)sc2c1`, the Potency entry is “inactive”.

Regarding `CN1[C@@H]2CC[C@H]1CC(OC(c1ccccc1)c1ccccc1)C2` (stereo partly drawn), the Potency result is “inactive”.

With `c1ccc2c(c1)Sc1ccccc1N2CCN1CCCC1`, the Potency entry was “inactive”.

Turning to `C[N+]1(C)[C@@H]2CC(OC(=O)C(O)(c3cccs3)c3cccs3)C[C@H]1[C@@H]1O[C@@H]12` (stereo partly drawn), the Potency result was “inactive”.

`CCCCCCCCCCCCCCCC(=O)OC[C@@H](O)[C@H]1OC[C@H](O)[C@H]1O`: the Potency result was “inactive”.

As for `CCC(=O)OCC(=O)[C@@]1(OC(=O)CC)[C@@H](C)C[C@H]2[C@@H]3CCC4=CC(=O)C=C[C@]4(C)[C@@]3(Cl)[C@@H](O)C[C@@]21C`, the Potency result was “inactive”.

As for `NC[C@@H]1O[C@H](O[C@H]2[C@@H](O)[C@H](O[C@@H]3[C@@H](O)[C@H](N)C[C@H](N)[C@H]3O[C@H]3O[C@H](CN)[C@@H](O)[C@H](O)[C@H]3N)O[C@@H]2CO)[C@H](N)[C@@H](O)[C@@H]1O`, the Potency result was “inactive”.

For `O=C1/C(=C\c2cccs2)CCC/C1=C\c1cccs1`, the Potency result was “inactive”.

As to `CN(C)CCOc1ccccc1Cc1ccccc1` (tested in a mixture with another compound), the Potency entry was “inactive”.

For `Cc1cc(-c2ccc(N=Nc3c(S(=O)(=O)O)cc4cc(S(=O)(=O)O)cc(N)c4c3O)c(C)c2)ccc1N=Nc1c(S(=O)(=O)O)cc2cc(S(=O)(=O)O)cc(N)c2c1O`, the Potency entry was “inactive”.

In the case of `O=C(OCc1ccccc1)c1cccnc1`, the Potency entry is “inactive”.

As to `O=C(O)CO.[NH2-].[NH2-].[Pt+2]`, the Potency result was “inactive”.

Take `CC(=O)O[C@H]1CC[C@@]2(C)C(=CC[C@@H]3[C@@H]2CC[C@]2(C)C(c4cccnc4)=CC[C@@H]32)C1`: the Potency entry is “inactive”.

Regarding `CCCCC(=O)N(Cc1ccc(-c2ccccc2-c2nn[nH]n2)cc1)[C@@H](C(=O)O)C(C)C`, the Potency result was “inactive”.

For the compound `CCOc1cc(-c2nccc3cc(OC)c(OC)cc23)cc(OCC)c1OCC`, the Potency entry was “inactive”.

As for `C=C1CC[C@H](O)CC1=C/C=C1\CCC[C@]2(C)[C@@H]([C@H](C)CC[C@@H](O)C(C)(C)O)CC[C@@H]12`, the Potency entry is “inactive”.

On to `CCOC(=O)[C@@H](N)CS`, for which the Potency result is “inactive”.

For the compound `Cn1c(O)c(N=NC(N)=S)c2ccccc21`, the Potency entry was “inactive”.

As to `CC(/C=C/C=C(\C)C(=O)O[C@@H]1O[C@H](CO[C@@H]2O[C@H](CO)[C@@H](O)[C@H](O)[C@H]2O)[C@@H](O)[C@H](O)[C@H]1O)=C\C=C\C=C(C)\C=C\C=C(/C)C(=O)O[C@@H]1O[C@H](CO[C@@H]2O[C@H](CO)[C@@H](O)[C@H](O)[C@H]2O)[C@@H](O)[C@H](O)[C@H]1O`, the Potency result is “inactive”.
